What is called AC50 is the concentration giving half of the maximal activity seen.

Several values for one entry are separate records, joined by “and”; a condition that tells them apart may be missing. Equal values may be shown once. Activity calls are given as the source filed them. The calls were made as follows: active = hit-call score of the fitted dose curve at least 0.9, where 1 is the maximum; inactive = score below 0.9.

Read-out in one assay: Collagen I, COL1A1 (gene 1277)
Kind of assay: BSK_MyoF_CollagenI: BioMAP Diversity Plus: MyoF Assay for Collagen I Biomarker Activity (AID 2284238). The note with it: primary human lung fibroblasts. The procedure, abridged:
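Human lung fibroblasts were exposed to test chemical for 24 h, then Collagen I was quantified by ELISA. Activity was fitted in the increasing direction against DMSO as the negative control and baseline.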
In the case of `CC(CCl)OP(=O)(OC(C)CCl)OC(C)CCl` (centres undefined), the outcome was inactive.

`OCCCC(F)(F)C(F)(F)C(F)(F)F`: the result was inactive.

On to `O=C(O)C(F)(F)C(F)(F)OC(F)(F)F`, for which the outcome was inactive.

`O=C(Cl)C(F)(F)C(F)(F)C(F)(F)C(F)(F)C(F)(F)C(F)(F)C(F)(F)C(F)(F)F`: the half-maximal activity concentration (AC50) was 41.3 µM (active) and 41.8 µM (active) and 44.2 µM (active).

On to `C=C(C)C(=O)OCC(F)(F)C(F)(F)C(F)(F)F`, for which the outcome was inactive.

For the molecule `FC(F)(F)C(F)(F)C(F)(F)C(F)(F)C(F)(F)C(F)(F)CCS`, the result was inactive.

With `CCO[Si](CCC(F)(F)C(F)(F)C(F)(F)C(F)(F)C(F)(F)C(F)(F)F)(OCC)OCC`, the outcome was inactive.

In the case of `FC(F)(F)C(F)(F)C(F)(F)CI`, the result was inactive.

As for `O=S(=O)(O)C(F)(F)C(F)(F)C(F)(F)C(F)(F)C(F)(F)C(F)(F)C(F)(F)F`, the outcome was inactive.

With `O=C(O)C(F)(F)C(F)(F)C(F)(F)C(F)(F)F`, the result was inactive.

Consider `O=C(O)C(F)(F)C(F)(F)C(F)(F)F`, for which the result was inactive.

Consider `FC(F)(F)C(F)(F)C(F)(F)C(F)(F)CCI`, for which the outcome was inactive.

For the molecule `CCCCCCCOC(=O)c1ccccc1C(=O)OCCCCCCC`, the result was inactive.

With `O=S(=O)(OCC(F)F)C(F)(F)F`, the outcome was inactive.

For the molecule `CCCCCCCCC(F)(F)C(F)(F)C(F)(F)C(F)(F)C(F)(F)C(F)(F)F`, the result was inactive.

As for `C=CC(F)(F)C(F)(F)C(F)(F)C(F)(F)C(F)(F)C(F)(F)C(F)(F)C(F)(F)F`, the result was inactive.

Consider `COC(=O)CCC(F)(F)C(F)(F)C(F)(F)C(F)(F)F`, for which the outcome was inactive.

On to `CC(C)(C)C(=O)CC(=O)C(F)(F)C(F)(F)C(F)(F)F`, for which the outcome was inactive.

Consider `FC(F)(F)C(F)(F)CNCC(F)(F)C(F)(F)F`, for which the outcome was inactive.

Take `O=P(O)(O)OCCC(F)(F)C(F)(F)C(F)(F)C(F)(F)C(F)(F)C(F)(F)F`: the result was inactive.

Turning to `CCCCNc1ccccc1`, the outcome was inactive.

As for `FC1CC(F)(F)C(F)(F)C1(F)F` (centres undefined), the outcome was inactive.

Consider `FC(F)(F)C(F)(F)C(F)(F)N(C(F)(F)C(F)(F)C(F)(F)F)C(F)(F)C(F)(F)C(F)(F)F`, for which the outcome was inactive.

On to `OCC(F)(F)C(F)(F)C(F)(F)C(F)(F)C(F)(F)C(F)F`, for which the outcome was inactive.

For the molecule `C=CC(=O)OCC(F)(F)C(F)(F)C(F)(F)C(F)(F)COC(=O)C=C`, the AC50 is 14.4 µM (active) and 16.6 µM (active).

With `CCc1c(Br)c(Br)c(Br)c(Br)c1Br`, the outcome was inactive.

In the case of `Nc1ccc([N+](=O)[O-])cc1O`, the outcome was inactive.

Consider `O=C(O)C(F)(F)C(F)(F)F`, for which the result was inactive.

On to `N=C(N)C(F)(F)C(F)(F)C(F)(F)C(F)(F)C(F)(F)C(F)(F)C(F)(F)F`, for which the result was inactive.

Read-out in another assay: Collagen III, COL3A1 (gene 1281)
Kind of assay: BSK_MyoF_CollagenIII: BioMAP Diversity Plus: MyoF Assay for Collagen III Biomarker Activity (AID 2284239). As to conditions: primary human lung fibroblasts. The procedure, abridged:
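Human lung fibroblasts were dosed with chemicals and, 24 hours later, collagen III was measured by ELISA. Activity was fitted in the positive direction against the DMSO negative-control baseline.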
Take `CC(CCl)OP(=O)(OC(C)CCl)OC(C)CCl` (centres undefined): the result was inactive.

Turning to `OCCCC(F)(F)C(F)(F)C(F)(F)F`, the outcome was inactive.

Consider `O=C(O)C(F)(F)C(F)(F)OC(F)(F)F`, for which the outcome was inactive.

For the molecule `OCC(F)(F)C(F)(F)C(F)(F)C(F)F`, the outcome was inactive.

Consider `O=C(CC(=O)C(F)(F)C(F)(F)F)C(F)(F)F`, for which the result was inactive.

As for `O=C(Cl)C(F)(F)C(F)(F)C(F)(F)C(F)(F)C(F)(F)C(F)(F)C(F)(F)C(F)(F)F`, the AC50 is 22.5 µM (active) and 23.5 µM (active) and 24.7 µM (active).

On to `C=C(C)C(=O)OCC(F)(F)C(F)(F)C(F)(F)F`, for which the outcome was inactive.

With `FC(F)(F)C(F)(F)C(F)(F)C(F)(F)C(F)(F)C(F)(F)CCS`, the result was inactive.

With `FC(F)(F)C(F)(F)C(F)(F)C(F)(F)C(F)(F)C(F)(F)C(F)(F)C(F)(F)CCS`, the result was inactive.

As for `OCCCC(F)(F)C(F)(F)C(F)(F)C(F)(F)C(F)(F)C(F)(F)C(F)(F)F`, the AC50 was 46.9 µM (active) and 52.2 µM (active).

As for `CCO[Si](CCC(F)(F)C(F)(F)C(F)(F)C(F)(F)C(F)(F)C(F)(F)F)(OCC)OCC`, the result was inactive.

For `FC(F)(F)C(F)(F)C(F)(F)CI`, the outcome was inactive.

Regarding `O=S(=O)(O)C(F)(F)C(F)(F)C(F)(F)C(F)(F)C(F)(F)C(F)(F)C(F)(F)F`, the outcome was inactive.

On to `O=C(O)C(F)(F)C(F)(F)C(F)(F)C(F)(F)F`, for which the result was inactive.

In the case of `O=C(O)C(F)(F)C(F)(F)C(F)(F)F`, the outcome was inactive.

Turning to `FC(F)(F)C(F)(F)C(F)(F)C(F)(F)C(F)(F)C(F)(F)C(F)(F)C(F)(F)F`, the result was inactive.

In the case of `FC(F)(F)C(F)(F)C(F)(F)C(F)(F)CCI`, the outcome was inactive.

As to `CCCCCCCOC(=O)c1ccccc1C(=O)OCCCCCCC`, the result was inactive.

For `O=S(=O)(OCC(F)F)C(F)(F)F`, the result was inactive.

On to `CCCCCCCCC(F)(F)C(F)(F)C(F)(F)C(F)(F)C(F)(F)C(F)(F)F`, for which the result was inactive.

For `C=CC(F)(F)C(F)(F)C(F)(F)C(F)(F)C(F)(F)C(F)(F)C(F)(F)C(F)(F)F`, the outcome was inactive.

`COC(=O)CCC(F)(F)C(F)(F)C(F)(F)C(F)(F)F`: the result was inactive.

In the case of `CC(C)(C)C(=O)CC(=O)C(F)(F)C(F)(F)C(F)(F)F`, the outcome was inactive.

In the case of `FC(F)(F)C(F)(F)CNCC(F)(F)C(F)(F)F`, the outcome was inactive.

Consider `O=P(O)(O)OCCC(F)(F)C(F)(F)C(F)(F)C(F)(F)C(F)(F)C(F)(F)F`, for which the result was inactive.

For the molecule `CCCCNc1ccccc1`, the outcome was inactive.

Turning to `FC1CC(F)(F)C(F)(F)C1(F)F` (centres undefined), the outcome was inactive.

Take `FC(F)(F)C(F)(F)C(F)(F)N(C(F)(F)C(F)(F)C(F)(F)F)C(F)(F)C(F)(F)C(F)(F)F`: the result was inactive.

On to `OCC(F)(F)C(F)(F)C(F)(F)C(F)(F)C(F)(F)C(F)F`, for which the result was inactive.

`C=CC(=O)OCC(F)(F)C(F)(F)C(F)(F)C(F)(F)COC(=O)C=C`: the AC50 is 12.1 µM (active) and 14.6 µM (active).

In the case of `CCc1c(Br)c(Br)c(Br)c(Br)c1Br`, the result was inactive.

With `Nc1ccc([N+](=O)[O-])cc1O`, the result was inactive.

In the case of `O=C(O)C(F)(F)C(F)(F)C(F)(F)C(F)(F)C(F)(F)C(F)(F)C(F)(F)C(F)(F)Cl`, the AC50 was 17.6 µM (active) and 18.3 µM (active).

As to `O=C(O)C(F)(F)C(F)(F)F`, the result was inactive.

As to `N=C(N)C(F)(F)C(F)(F)C(F)(F)C(F)(F)C(F)(F)C(F)(F)C(F)(F)F`, the outcome was inactive.
